These results are taken from ChEMBL document CHEMBL1201862, “PubChem BioAssay data set” (2004).

The campaign covered roughly 400,000 compounds. About 2,100 (0.53%) were called active. Not shown: some 14% with an inconclusive outcome. The rule behind the calls is not given here. For the sample, actives were picked, then their nearest neighbours and some compounds at random.

The target of the test is Ataxin-2 (Homo sapiens) (UniProt Q99700). Put plainly: qHTS for Inhibitors of ATXN expression. The class given is functional.
Sequence of Ataxin-2 (Homo sapiens) (Q99700 whole entry): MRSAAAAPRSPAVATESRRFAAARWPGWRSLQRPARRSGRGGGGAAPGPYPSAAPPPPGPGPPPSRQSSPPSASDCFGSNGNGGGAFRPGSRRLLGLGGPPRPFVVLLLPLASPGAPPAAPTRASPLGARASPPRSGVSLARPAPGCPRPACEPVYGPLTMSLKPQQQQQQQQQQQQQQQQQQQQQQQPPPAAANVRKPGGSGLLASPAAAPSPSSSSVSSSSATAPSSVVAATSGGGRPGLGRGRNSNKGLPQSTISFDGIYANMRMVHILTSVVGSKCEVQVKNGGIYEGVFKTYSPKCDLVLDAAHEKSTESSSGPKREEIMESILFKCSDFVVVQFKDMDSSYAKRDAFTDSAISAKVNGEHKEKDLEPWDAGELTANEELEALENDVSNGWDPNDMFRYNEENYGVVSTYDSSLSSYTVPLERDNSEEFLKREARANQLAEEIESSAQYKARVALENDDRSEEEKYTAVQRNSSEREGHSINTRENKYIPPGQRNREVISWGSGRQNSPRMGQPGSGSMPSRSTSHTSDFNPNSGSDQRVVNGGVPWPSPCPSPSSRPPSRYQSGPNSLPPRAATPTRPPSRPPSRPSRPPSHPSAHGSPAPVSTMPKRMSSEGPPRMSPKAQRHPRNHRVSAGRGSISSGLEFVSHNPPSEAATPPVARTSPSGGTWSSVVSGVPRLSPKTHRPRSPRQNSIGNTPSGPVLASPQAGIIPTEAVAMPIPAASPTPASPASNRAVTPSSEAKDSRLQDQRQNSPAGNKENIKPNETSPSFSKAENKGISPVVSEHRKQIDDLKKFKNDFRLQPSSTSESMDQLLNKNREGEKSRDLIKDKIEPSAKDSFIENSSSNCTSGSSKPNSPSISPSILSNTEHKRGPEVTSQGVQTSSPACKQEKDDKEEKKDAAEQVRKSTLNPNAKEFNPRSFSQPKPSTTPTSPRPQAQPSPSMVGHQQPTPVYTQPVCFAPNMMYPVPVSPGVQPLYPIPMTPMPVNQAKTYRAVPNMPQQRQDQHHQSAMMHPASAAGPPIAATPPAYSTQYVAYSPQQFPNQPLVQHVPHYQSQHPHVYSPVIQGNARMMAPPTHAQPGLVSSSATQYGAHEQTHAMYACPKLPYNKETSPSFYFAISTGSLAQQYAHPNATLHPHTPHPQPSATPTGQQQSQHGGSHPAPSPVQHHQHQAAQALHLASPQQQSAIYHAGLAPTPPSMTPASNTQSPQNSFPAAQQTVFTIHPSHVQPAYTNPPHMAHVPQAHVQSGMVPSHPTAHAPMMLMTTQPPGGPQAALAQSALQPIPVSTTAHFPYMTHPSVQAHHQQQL
Take `CC(C)c1ccc(/C=C(/C#N)c2nnc(NC(=O)c3ccccc3)s2)cc1`: the Potency entry was “inactive”.

Turning to `Clc1ccc(-c2cn3nc4c(nc3n2)CCCC4)cc1`, the Potency entry is “inactive”.

Consider `COc1ccc(CNC(=O)CCC(=O)c2ccccc2)cc1`, for which the Potency entry was “inactive”.

As to `O=C(COC(=O)Cc1c[nH]c2ccccc12)Nc1cc(S(=O)(=O)N2CCOCC2)ccc1Cl`, the Potency result is “inactive”.

As for `Cn1cc(/C=C2\SC(=O)N(c3ccccc3)C2=O)c2ccccc21`, the Potency result is “inactive”.

On to `O=c1c2ccccc2n(CC(O)CN2CCOCC2)c2ccccc12` (stereo unspecified), for which the Potency result is “inactive”.

Regarding `CN(C)CCCN1C(=O)c2cccc3c([N+](=O)[O-])ccc(c23)C1=O`, the Potency entry was “inactive”.

With `Nc1c2ccccc2nc2ccccc12`, the Potency result is “inactive”.

With `CCN(CC)C(=O)c1ccc2c3c(cccc13)C(=O)N(CCc1ccc(OC)c(OC)c1)C2=O`, the Potency is 28.2 µM (active).

On to `CC(C)N1CCC(N2CCN(Cc3cccc4nonc34)CC2CCO)CC1` (stereo unspecified), for which the Potency entry is “inactive”.

As to `O=[N+]([O-])c1ccc(N/N=C/c2ccc(OCc3cccc4ccccc34)cc2)nc1`, the Potency entry is “inactive”.

Turning to `CN(C)/C=C1\C=C2C(=O)c3ccccc3N2C1=O`, the Potency entry is “inactive”.

Take `COc1ccc(-c2nc3ccc(C(=O)NCC(OC)OC)cc3nc2-c2ccc(OC)cc2)cc1`: the Potency result was “inactive”.

For `Cc1cccc2c(=O)n(C(=O)c3ccccc3)c(N)nc12`, the Potency result is “inactive”.

As to `Cn1c(-c2c(N)n(CCc3ccccc3)c3nc4ccccc4nc23)nc2ccccc21`, the Potency entry is “inactive”.

Consider `O=c1nc2n(-c3ccccc3F)c3ccccc3cc-2c(=O)[nH]1`, for which the Potency result was “inactive”.

Consider `CCN1CCN(c2nc(Nc3cc(OC)ccc3OC)nc(Nc3cc(OC)ccc3OC)n2)CC1`, for which the Potency result was “inactive”.

`CCOC(=O)C1CCN(C(=O)Cn2c(=O)c3cccn3c3cccnc32)CC1`: the Potency entry is “inactive”.

In the case of `NC(c1csc(Nc2ccc(C(=O)c3ccccc3)cc2)n1)C1CCCCC1` (stereo unspecified), the Potency is 31.6 µM (active).

As to `O=C(Nc1ccc(Cl)c(S(=O)(=O)N2CCOCC2)c1)c1ccc(OCC2CCCO2)cc1` (stereo unspecified), the Potency was 11.2 µM (active).

Consider `CN(C(=O)CN1C(=O)c2cccc(N)c2C1=O)C1CCCCC1`, for which the Potency entry was “inactive”.

On to `Nc1c(C(=O)N/N=C/c2ccc(F)cc2)oc2nc(-c3ccccc3)cc(-c3ccco3)c12`, for which the Potency entry is “inactive”.

Consider `O=[N+]([O-])c1ccc(Nc2ccccc2)c2nonc12`, for which the Potency is 25.1 µM (active).

Turning to `CCOc1ccc2nc(NCCCNS(=O)(=O)c3ccc(F)cc3)c(C#N)cc2c1`, the Potency entry was “inactive”.

Turning to `COc1ccc(-c2cc(NC=O)c3ncc(-c4cnn(C)c4)n3c2)cc1`, the Potency result is “inactive”.

For the molecule `O=S(=O)(CCc1ccncc1)Cc1ccc2c3c(cccc13)CC2`, the Potency result is “inactive”.

Regarding `CC(=O)N1CCc2c(sc3nc(SCC(C)C)n(-c4ccc(C)c(Cl)c4)c(=O)c23)C1`, the Potency was 25.1 µM (active).

Regarding `Cc1ccc(NC(=O)c2sc3nc(-c4ccc(F)cc4)ccc3c2N)cc1F`, the Potency entry is “inactive”.

With `CCCCCn1c(N2CCC(Cc3ccccc3)CC2)nc2c1c(=O)[nH]c(=O)n2C`, the Potency is 28.2 µM (active).

For `O=C(Cc1ccccc1)NCc1nnc(S)n1-c1ccc(Br)cc1`, the Potency result is “inactive”.

As for `CCCCOc1ccc(C(=O)CCN2CCOCC2)cc1`, the Potency is 23.8 µM (active).

As for `CC(C)C[C@@H](COCc1cccc(Cl)c1)N1CCN(C(=O)c2ccc(C(F)(F)F)cc2)CCC1=O`, the Potency was 22.4 µM (active).

In the case of `COc1cc(C(=O)Nc2nc(-c3ccc(Cl)cc3)c(C)s2)ccc1OCC(=O)Nc1ccc(F)cc1`, the Potency is 35.5 µM (active).

For the molecule `CCC/C=C/c1ccc(CN2C(C(C)C)C(=O)N(Cc3cn(CCC4OCCO4)nn3)CCS2(=O)=O)cc1` (stereo unspecified), the Potency is 35.5 µM (active).

As for `O=C(c1ccccn1)N(c1ccccc1)C1(C(=O)NC2CCCCC2)CCCCC1`, the Potency result was “inactive”.

Consider `COc1cc(S(=O)(=O)Nc2ccc3c(c2)C(=O)N(C)C3=O)ccc1NC(C)=O`, for which the Potency entry is “inactive”.

Take `Cc1ccc(-n2ncc3c(NCCCN(C)C)ncnc32)cc1Cl`: the Potency was 39.8 µM (active).

In the case of `Cc1ccc(C(=O)OCC(=O)NCc2ccco2)cc1C`, the Potency result is “inactive”.

With `CC(C)(C)NC(=O)C(c1cccnc1)N(C(=O)c1csnn1)c1ccccc1` (stereo unspecified), the Potency entry was “inactive”.

On to `COc1cc2c(C#CCCCO)c(-c3ccc(C#N)cc3)oc(=O)c2cc1OC`, for which the Potency entry is “inactive”.

Take `COc1ccc(CN([C@H](CO)CC(C)C)S(=O)(=O)N(Cc2ccccc2)[C@H](CO)CC(C)C)cc1`: the Potency was 39.8 µM (active).

In the case of `CCC(=O)c1cc2c(C)cc(=O)oc2c(C)c1O`, the Potency entry was “inactive”.

`Cc1cccc(C)c1N(CC(=O)NCc1ccc(F)cc1)C(=O)c1csnn1`: the Potency result was “inactive”.

`CCN(CC)c1ccc(N=Nc2nc[nH]n2)cc1`: the Potency was 10 µM (active).

Consider `Cc1ccc(C2C=C(c3ccccc3OC(F)F)Nc3ncnn32)cc1` (stereo unspecified), for which the Potency result was “inactive”.

Regarding `COc1ccc(-c2cc3ccc(O)c(CN4CCOCC4)c3oc2=O)cc1OC`, the Potency result is “inactive”.

Regarding `CC(=O)Nc1nnc(COc2ccc(Cl)cc2)s1`, the Potency entry is “inactive”.

With `Cc1c(O)ccc2c(CN3CCOCC3)cc(=O)oc12`, the Potency result was “inactive”.

Regarding `COc1ccc(C2=CC(c3ccc(Cl)cc3)n3cnnc3N2)cc1OC` (stereo unspecified), the Potency entry is “inactive”.

With `CC(C)NC(=O)N1c2ccccc2Sc2ccccc21`, the Potency entry is “inactive”.

`COc1ccc(Cl)cc1CNCCCSc1ncccn1`: the Potency entry was “inactive”.

For the molecule `Cc1cccn2c(=O)c3cc(C(=O)NC4CCCC4)c(=N)n(Cc4ccc(F)cc4)c3nc12`, the Potency result is “inactive”.

`CN(C)Cc1c(O)ccc2c3c(c(=O)oc12)CCCCC3`: the Potency entry was “inactive”.

On to `COc1ccc(/C=N/NC(=O)Nc2cccc3nsnc23)cc1`, for which the Potency result is “inactive”.

On to `COc1ccc2nc(C)cc(SCC(=O)N/N=C/c3cccc4ccccc34)c2c1`, for which the Potency was 22.4 µM (active).

Take `COc1ccccc1-c1cc(C(F)(F)F)nc(S(=O)(=O)CCCC(=O)Nc2cc(C)on2)n1`: the Potency was 14.1 µM (active).

As for `CCN(CC)c1cc(C)c2cc(NC(=O)c3cccc(OC)c3)ccc2n1`, the Potency is 39.8 µM (active).

As to `COc1cc(C(=O)OC(C)C(=O)NC(=O)NC2CCCCC2)ccc1OC(F)F` (stereo unspecified), the Potency result is “inactive”.

Consider `C#CCOCCOCCOCCNc1nc(N2CCN(C(=O)CCCCCCCCCCNC(=O)[C@H](CCCCN)n3cc(C[C@@H](C)CC)nn3)CC2)nc(N2CCN(C(=O)CCCCCCCCCCNC(=O)[C@H](CCCN=C(N)N)n3cc(C[C@@H](C)CC)nn3)CC2)n1`, for which the Potency was 20 µM (active).

On to `COc1ccc(OC)c(/C=C2\Oc3cc(OCC(=O)N4CCC[C@H]4C(=O)O)ccc3C2=O)c1`, for which the Potency entry was “inactive”.

As for `O=C(CSc1nc(C2CCCCC2)nc2ccccc12)NCc1ccc2c(c1)OCO2`, the Potency result was “inactive”.

Turning to `COC(=O)C1=CN(CCCN2CCCC2=O)C=C(C(=O)OC)C1c1ccccc1C(F)(F)F`, the Potency result is “inactive”.

As for `COc1ccc(OCC(O)CNCCOc2ccccc2OC)c(C(C)(C)C)c1` (stereo unspecified), the Potency is 20 µM (active).

In the case of `Cc1nnc(N2CCCC(C(=O)Nc3cc(F)ccc3F)C2)c2nn(-c3ccccc3)c(C)c12` (stereo unspecified), the Potency is 35.5 µM (active).

`CN1CCN(c2ccc3sc(-n4ccc5ccccc54)nc3c2)CC1`: the Potency was 39.8 µM (active).

Consider `CCCn1nc(NC(=O)CC)c2cc3cccc(C)c3nc21`, for which the Potency entry is “inactive”.

Regarding `CC(C)c1ccccc1OCCCN1CCCC1`, the Potency entry is “inactive”.

Regarding `Oc1ccc(C2C=C(c3ccc(F)cc3)Nc3ncnn32)cc1` (stereo unspecified), the Potency entry is “inactive”.

Regarding `COc1ccc(OCC(=O)Nc2nccs2)cc1`, the Potency result was “inactive”.

For the molecule `CCOc1ccc(N2C(=O)/C(=C\c3ccc(OC)c(O)c3)S(=O)(=O)C2c2cccc([N+](=O)[O-])c2)cc1` (stereo unspecified), the Potency entry is “inactive”.

For the molecule `O=C(COC(=O)C1=Cc2ccccc2OC1)NCc1ccco1`, the Potency entry was “inactive”.

Turning to `COC(=O)Cc1c(C)c2ccc3c(c2oc1=O)CN(Cc1ccc(Cl)cc1)CO3`, the Potency result was “inactive”.

Regarding `CCSc1nnc(NC(=O)c2ccc3ccccc3n2)s1`, the Potency was 35.5 µM (active).

Regarding `O=C(CCc1ccccc1)NC(NC(=S)Nc1ccc(Cl)cc1)C(Cl)(Cl)Cl` (stereo unspecified), the Potency is 39.8 µM (active).

Regarding `CCOC(=O)C1CCN(S(=O)(=O)c2ccc3c4c(cccc24)C(=O)N3CC)CC1`, the Potency entry is “inactive”.

With `CCOc1ccc(CCN2C(=O)C(=O)N([C@@H](CC(C)C)CN3CCC[C@@H]3CN3C(=O)C(=O)NC[C@@H]3Cc3ccccc3)C[C@@H]2CC(C)C)cc1`, the Potency was 39.8 µM (active).

Consider `O=C1OCCN=C1/C=C(\O)c1ccc(Cl)cc1`, for which the Potency result was “inactive”.

In the case of `O=C(CNC(=O)C1CCCCC1)OCn1nnc2ccccc2c1=O`, the Potency entry was “inactive”.

With `COc1ccc(COC(=O)C2CC(=O)N(Cc3ccccc3)C2)cc1` (stereo unspecified), the Potency entry is “inactive”.

`CCOC(=O)c1cnc2ccc(C)cc2c1N(C)Cc1ccccc1`: the Potency result was “inactive”.

Regarding `COc1cccc2c1C(=O)c1c(O)c3c(c(O)c1C2=O)C[C@@](O)(C(=O)CO)C[C@@H]3O[C@H]1C[C@H](N)[C@@H](O)[C@H](C)O1`, the Potency is 8.91 µM (active).

As to `C=CC[C@H](CC(=O)N(CCO)Cc1ccccc1)C(=O)N[C@H](COC(=O)[C@@H](CC=C)CC(=O)OC(C)(C)C)Cc1ccccc1`, the Potency was 35.5 µM (active).

In the case of `COc1cc2oc(=O)cc(-c3ccc(-c4ccc(N(C)C)cc4)cc3)c2c(OC)c1OC`, the Potency result was “inactive”.

Turning to `CCC(=C(c1ccc(OC)cc1)c1ccc(OC)cc1)c1cn(CC(O)CN(CCO)CCO)c2ccccc12` (stereo unspecified), the Potency is 39.8 µM (active).

Take `NC(Cc1ccc([N+](=O)[O-])cc1)=NOC(=O)c1cccc(Br)c1`: the Potency result was “inactive”.

`CCOC(=O)c1cc2c(=O)n3ccccc3nc2n(Cc2ccco2)/c1=N\C(=O)c1ccccc1Br`: the Potency result was “inactive”.

Regarding `Cc1cc(C)cc(-n2c(SCC(N)=O)nc3c(oc4ccccc43)c2=O)c1`, the Potency was 22.4 µM (active).

On to `CC(C)(C)CC(C)(C)NC1=Nc2cc(Cl)c(Cl)cc2NC12C[C@H]1CCC(=O)N3CC[C@@H](C2)[C@@H]13` (stereo partly specified), for which the Potency was 31.6 µM (active).

For `Cc1ccc(CNC(=O)c2ccc3c(O)c(O)c(-c4ccc(C)cc4)nc3c2)cc1`, the Potency result is “inactive”.

`CN(Cc1ccccc1)C(NC(=O)c1ccco1)C(Cl)(Cl)Cl` (stereo unspecified): the Potency entry is “inactive”.

Take `COc1ccc(CCNc2ncnc3c2oc2ccccc23)cc1OC`: the Potency is 31.6 µM (active).

Consider `COc1cc(/C=C2/C(=O)c3cccc([N+](=O)[O-])c3C2=O)c(Br)cc1O`, for which the Potency was 22.4 µM (active).

On to `O=[N+]([O-])c1cc(-c2ncccn2)c([N+](=O)[O-])s1`, for which the Potency was 25.1 µM (active).

As for `COc1ccc(CC(=O)N2CCN(c3ccccc3)CC2)cc1`, the Potency entry was “inactive”.

With `CN1CCC(N(C)C(S)=NCCc2ccccc2)CC1`, the Potency entry is “inactive”.

As to `CS(=O)(=O)c1ncc(Cl)c(C(=O)Nc2ccc(N3CCOCC3)cc2)n1`, the Potency was 25.1 µM (active).

For the molecule `C=CCNC(=O)CSc1nc2sc3c(c2c(=O)n1CCCOC)CCC3`, the Potency result was “inactive”.

In the case of `O=c1oc2cc(O)ccc2cc1S(=O)(=O)c1ccccc1`, the Potency result is “inactive”.

For `CCN(CC)c1ccc2c(Cl)cc(=O)oc2c1`, the Potency result was “inactive”.

As for `Nc1ccc(C(=O)N/N=C\c2ccc(OC(=O)c3ccccc3Cl)cc2)cc1`, the Potency entry is “inactive”.

With `CNC(=O)/C(C#N)=C/c1c(N2CCN(c3ccc(OC)cc3)CC2)nc2c(C)cccn2c1=O`, the Potency entry is “inactive”.
